This note sets out measurements from PubChem BioAssay (NCI).

“And” between values parts separate entries of the source, which are not always exact repeats. Identical values can stand only once. The panel holds about 83,000 compounds, 20% with a hit somewhere; the sample as a whole holds those more often.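 Cell lines were cultured in 96-well plates, exposed to a single compound concentration, and assessed for percent growth 48 hours later.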 A number with no mark means an inactive call. The source made the active and inactive calls. How the source made its calls: active means growth percent below 10; inactive means the rest.

The test system of the experiment is MCF7 breast. Nature of the experiment: NCI-60 one-dose screen, 48 h (100 = growth as untreated, 0 = no growth, -100 = all killed). As to conditions: 10 µM unless noted.
For the compound `O=C(CSc1nnc(-c2ccc(-c3nc4ccc(Cl)cc4[nH]3)cc2)o1)Nc1ccc(Cl)cc1`, the growth is 19.1%.

On to `COc1ccc(-n2c(NC(=O)N3CCN(C)CC3)c(C#N)c3ccccc32)cc1`, for which the growth was 35.5%.

Regarding `N#Cc1c(NC(=O)N2CCOCC2)n(-c2ccc(OC(F)(F)F)cc2)c2cc(F)ccc12`, the growth is 89%.

For `COc1ccc(-c2nc3ccccc3n2CC(=O)N=Nc2c(O)[nH]c3ccc(Br)cc23)cc1`, the growth is 43.7%.

Consider `O=C1Nc2ccccc2/C1=C/C(=O)c1cc2ccccc2oc1=O`, for which the growth is 53.3%.

In the case of `COc1sc(/C=N/NC(=O)c2[nH]c3ccc(Br)cc3c2-c2ccccc2)cc1Br`, the growth was 4.42% (active).

For `CSc1ccc(OCc2nc3ccccc3n2-c2cccc(NS(C)(=O)=O)c2)cc1`, the growth was 89.9% and 55.7%.

For `O=C(NNC(=O)c1ccc(OCc2nc3ccc(Cl)cc3[nH]2)cc1)Nc1ccc(Cl)c(Cl)c1`, the growth was 37.7%.

Take `COc1cc(C2CC(c3ccc(F)cc3)=Nc3c(N)nc(N)nc3N2)ccc1Oc1nc(Nc2ccc(F)cc2)nc(N(C)C)n1` (stereo not drawn): the growth is 7.4% (active).

`NC1(c2ccc(-c3ccc4ncnc(NCc5ccccc5)c4c3)cn2)COC1`: the growth was 102% and 99.5%.

As to `C#CCN(C)CCCOc1ccc(N(CC)C(=O)c2cc(C(C)C)c(O)cc2O)cc1Cl`, the growth was 0.137% (active).

As for `C#CCCCNCCNc1ccnc2cc(Cl)ccc12`, the growth was 52%.

In the case of `COc1cc(CNC(=O)C[C@H](C)CCC=C(C)C)ccc1OCc1cn(-c2ccccc2F)nn1`, the growth is 66.9%.

On to `CCOc1ccccc1NC(=O)N/C(N)=N/c1nc2ccccc2s1`, for which the growth was 11%.

In the case of `N#CC1=C(c2cccs2)Nc2c(c(-c3ccccc3)nn2-c2ccccc2)C12C(=O)Nc1ccc(Br)cc12` (stereo not drawn), the growth was 7.23% (active).

For `COc1cc(CNC(=O)C[C@H](C)CCC=C(C)C)ccc1OCc1cn(-c2ccc(Cl)c(Cl)c2)nn1`, the growth was 49.6%.

Take `CN1C(=O)/C(=C\C(=O)c2cc3ccccc3oc2=O)c2ccccc21`: the growth was 46.5%.

Take `COc1ccc(Nc2nnc(-c3c[nH]c4ccccc34)o2)cc1`: the growth was 58.6%.

For the compound `Cc1ccc(C2CC(c3ccc(NC(=O)Nc4ccccc4)cc3)=NN2c2ccc(S(N)(=O)=O)cc2)cc1` (stereo not drawn), the growth was -82.4% (active).

`Cc1ccc(C(=O)Nc2cc(-n3cnc(F)c3)cc(C(F)(F)F)c2)cc1C#Cc1cnc2cccnn12`: the growth is 38.8%.

Turning to `CCCCCCCCc1ccc(C(=O)Nc2ccc(C)c(OP(=O)(O)O)c2)cc1`, the growth is 88.3%.

Regarding `C=CCn1c(O)c(N=Nc2nc(-c3cc4ccccc4oc3=O)cs2)c2ccccc21`, the growth was 33.4%.

`FC(F)(F)c1cc2c(Cl)ncnc2n1CCN1CCOCC1`: the growth is 89%.

Turning to `C/C(=N\Nc1ccc(C(=O)O)cc1)c1cnn(-c2cc(=O)[nH]c3ccc(C)cc23)c1C`, the growth was 90.4%.

In the case of `CCN1CCN(Cc2ccc(C(=O)Nc3cccc(Nc4ccc5c(OC)cccc5n4)c3)cc2C(F)(F)F)CC1`, the growth is -89.1% (active).

Consider `Nc1nn2c(-c3cc4cc(Br)ccc4oc3=O)ccnc2c1N=Nc1ccccc1`, for which the growth is 20%.

In the case of `Cc1cccc(-c2ccccc2Oc2ccc3nnc(Cl)n3n2)c1`, the growth was 95%.

Turning to `Cc1ccc(/C=C/C(=O)c2ccc(S(=O)(=O)NCCNc3nc(N(C)C)nc(N4CCOCC4)n3)cc2)cc1`, the growth was 7.32% (active).

With `C#CCN(C)CCCOc1ccc(N(C)C(=O)c2cc(C(C)C)c(O)cc2O)cc1Cl`, the growth is 7.62% (active).

Take `Cc1ccc(C(=O)C[n+]2cccc3c4ccccc4ccc32)cc1`: the growth is 11.8%.

On to `COc1ccc(NC(=O)N/N=C/c2c[nH]c3ccccc23)cc1`, for which the growth is 16.8%.

As to `O=C(CSc1nc2ccccc2c(=O)[nH]1)NNC(=O)c1ccccc1Cl`, the growth is 93.4%.

Turning to `CC[C@]12C=CCN3CC[C@]4(C(=C(C(=O)OC)C1)Nc1cc(OC)c([C@@H]5[C@H]6O[C@H]6[C@@]6(CC)CC(C(=O)OC)=C7Nc8cc(O)ccc8[C@@]78CCN5[C@@H]68)cc14)[C@@H]32`, the growth was -25.7% (active).

For the compound `O=C(Cc1c(-c2ccccc2[N+](=O)[O-])n(-c2ncnc3c2c(-c2ccccc2)c(-c2ccccc2)n3Cc2ccccc2)[nH]c1=O)c1ccc(Cl)c(Cl)c1`, the growth was 11.9%.

Turning to `COc1ccc2[nH]c(O)c(N=Nc3nc(-c4ccc(Cl)cc4)cs3)c2c1`, the growth was -19% (active).

Regarding `O=C(CSc1nnc(-c2ccc(-c3nc4ccccc4[nH]3)cc2)o1)Nc1ccccc1`, the growth is 72.7%.

Consider `CN(C)CCOc1ccc(C(=O)C2[C@H](c3ccc(Cl)cc3)[C@@H](c3ccccc3)NC23C(=O)Nc2ccc(Cl)cc23)cc1` (stereo partly drawn), for which the growth was -81.5% (active).

`COc1cc(/C=C/C(=O)c2cnn(-c3cc(=O)[nH]c4ccc(Cl)cc34)c2C)cc(OC)c1OC`: the growth was -37.6% (active).
